From PubChem
Pf growth 96h: P. falciparum growth inhibition at 96 hour, primary screen for plastid delayed-death inhibitors; P. falciparum luciferase reporter growth, 96 h; Potency, µM (titrated, usually from 28.7 µM), for the others: at the highest dose activity change, negative = inhibition, usual class: inhibitors; actives 6.9% (n = 320,000); note: potency is the fitted concentration of half-maximal effect; % is set by controls: 0 for no effect and ±100 for the full control effect
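P. falciparum expressing integrated firefly luciferase, in erythrocytes at 2% hematocrit, 0.05% parasitemia, incubated with compounds 96 h at 37 C, 5% CO2. Growth inhibition read as loss of luminescence; two-generation exposure targets delayed-death apicoplast inhibitors.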
CHX counter: affects cycloheximide protein synthesis inhibition readout, counter-screen; AID 2314; actives 12% (n = 300,000); cell reporter, cycloheximide protein synthesis inhibition counterscreen; max response, %; in the data active = max response mostly above about 13%, no sharp cut-off; inactive = mostly below about 14%; note: read at 38.3 µM for the half of the compounds with a filed dose; 0% is about no effect
Pf growth 48h: inhibits P. falciparum growth in the first generation, 48 h. actives 5.9% (n = 310,000). Potency, µM (top dose mostly 28.7 µM), for the others: at the highest dose activity change, negative = inhibition, hits mostly inhibitors. P. falciparum luciferase growth in erythrocytes, 48 h; note: potency is the fitted concentration of half-maximal effect; % is set by controls: 0 for no effect and ±100 for the full control effect
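Erythrocytes infected with P. falciparum carrying an integrated firefly luciferase reporter (2% hematocrit, 0.1% parasitemia final) were exposed to compounds in RPMI 1640 with 0.5% Albumax at 37 C, 5% CO2. Growth inhibition was scored as reduced luminescence.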
NS1 inh: influenza NS1 inhibition; Potency, µM (doses to about 46.1 µM), for inactives: at the highest dose activity, positive = more growth; actives 0.4% (n = 270,000); calls by dose curve; note: potency is the fitted concentration of half-maximal effect; actives are rising curves; nearly all actives have a fitted effect of over 50% in size
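S. cerevisiae expressing influenza A NS1, grown in glucose, washed, then diluted 1:100 into pH 6.0 -URA galactose medium with 23 nl compound. Growth recovery read as OD600; NS1-free strain serves as control.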
Shiga toxin inh: Shiga toxin inhibition; Vero cells, Shiga toxin protein synthesis inhibition reporter; AID 2315; actives 9.2% (n = 290,000); inhibition, % at 38.7 µM; in the data active = inhibition mostly above about 28%, no sharp cut-off; inactive = mostly below about 43%; note: 0% is about no effect
FBPA Giardia inh: inhibitors of Giardia lamblia fructose-1,6-bisphosphate aldolase. A8B2U2. purified Giardia FBPA. AID 2451. actives 0.71% (n = 290,000). Potency, µM (series often up to 59.6 µM), for the others: top-dose activity, negative = inhibition, hits mostly inhibitors; note: potency is the fitted concentration of half-maximal effect; % is set by controls: 0 for no effect and ±100 for the full control effect; nearly all actives have a fitted effect of over 55% in size
Target sequence (A8B2U2 whole entry, looked up): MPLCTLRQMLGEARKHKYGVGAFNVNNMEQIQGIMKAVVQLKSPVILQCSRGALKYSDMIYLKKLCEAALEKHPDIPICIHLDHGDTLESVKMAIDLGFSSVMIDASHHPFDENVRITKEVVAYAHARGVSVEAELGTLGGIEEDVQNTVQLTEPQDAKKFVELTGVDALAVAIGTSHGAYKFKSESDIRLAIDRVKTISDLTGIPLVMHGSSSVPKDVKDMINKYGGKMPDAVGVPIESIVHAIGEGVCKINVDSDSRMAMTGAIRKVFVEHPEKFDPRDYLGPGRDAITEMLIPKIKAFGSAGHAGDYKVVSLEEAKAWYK
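40 nM FBPA preincubated 10 min at RT with compound (up to 57.5 uM final), then substrate plus GAPDH/TPI/NAD/arsenate coupling and diaphorase/resazurin added. Fluorescence read after 20 min at RT, 525/598 nm.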
The depositor's hits bear a star. Shown are actives, neighbours in structure and some others; about 21% of the full set was active somewhere. Unless noted, calls come from the whole dose curve; as a rule, active = well fitted curve in the direction sought with a large enough effect; inconclusive = small, poorly fitted or top-dose-only effect, or another doubt; inactive = no such curve, though single readings can be large; an effect the other way counts as inactive or inconclusive.

How did Cc1ccccc1CCNC(=O)C1CCC(=O)N(CCc2cccc(F)c2)C1 (configuration not stated) do in these assays?
Pf growth 96h: 2%; CHX counter: 12; Pf growth 48h: -18%; NS1 inh: -2%; Shiga toxin inh: 10; FBPA Giardia inh: 4%

How did Cc1cc(N)n2ncc(-c3ccc(Cl)cc3)c2n1 do in these assays?
Pf growth 96h: inconclusive; CHX counter: 22*; Pf growth 48h: 122%; NS1 inh: -15%; Shiga toxin inh: 49*; FBPA Giardia inh: 3%

Results for CC(C)n1nnnc1SCC(=O)Nc1ccc2c(c1)OCO2 ?
Pf growth 96h: inconclusive; CHX counter: 26*; Pf growth 48h: 60%; NS1 inh: 7%; Shiga toxin inh: 70*; FBPA Giardia inh: 1%

What do the screens show for `Cc1cc(NC(=O)CSc2nc3c(C)cccc3cc2C)no1`?
Pf growth 96h: -5%; CHX counter: -9; Pf growth 48h: inconclusive; NS1 inh: 4%; Shiga toxin inh: -14

Results for CC(C)c1ccc(N=c2c([N+](=O)[O-])nn(-c3ccc4c(c3)OCCO4)n2O)cc1 ?
Pf growth 96h: inconclusive; CHX counter: 14*; Pf growth 48h: 10µM*; NS1 inh: 7%; Shiga toxin inh: 17; FBPA Giardia inh: -14%

Results for COc1ccccc1OCC(=O)NNC(=O)c1c(-c2ccccc2Cl)noc1C ?
Pf growth 96h: 10%; CHX counter: -2; Pf growth 48h: 1%; Shiga toxin inh: -13; FBPA Giardia inh: 5%

Results for O=C(CCc1ccccc1)Nc1cc2c(cc1Cl)OCCO2 ?
Pf growth 96h: 251%; CHX counter: 47*; Pf growth 48h: 156%; NS1 inh: -6%; Shiga toxin inh: 80*; FBPA Giardia inh: 0%

Results for CCOC(=O)c1c(NC(=O)CN2C(=O)NC3(CCCCC3)C2=O)sc(C)c1-c1ccc(C)cc1 ?
Pf growth 96h: 9.3µM*; CHX counter: 4; Pf growth 48h: 15µM*; NS1 inh: 3%; Shiga toxin inh: 0; FBPA Giardia inh: 1%

What do the screens show for `O=C(c1ccc(-c2ccc([N+](=O)[O-])cc2)o1)N1CCN(S(=O)(=O)c2cccs2)CC1`?
Pf growth 96h: 23%; Pf growth 48h: 18%

Results for CC1(C)Cc2c(sc(NC(=O)C(=O)NCCCN3CCOCC3)c2C#N)CO1 ?
Pf growth 96h: -24%; CHX counter: 4; Pf growth 48h: 11%; NS1 inh: 7%; Shiga toxin inh: -10

What do the screens show for `CN(C)C(Cc1ccccc1)C(=O)c1cccs1` (configuration not stated)?
Pf growth 96h: 12%; CHX counter: 13*; Pf growth 48h: 7%; Shiga toxin inh: 39; FBPA Giardia inh: -1%

Results for CSc1ccc(/C=C(/NC(=O)c2ccco2)C(=O)N2CCOCC2)cc1 ?
Pf growth 96h: inconclusive; CHX counter: -3; Pf growth 48h: -1%; NS1 inh: 18%; Shiga toxin inh: -9

Results for O=C(COC(=O)c1ccccc1Br)Nc1ccc2[nH]c(=O)[nH]c2c1 ?
Pf growth 96h: 23%; Pf growth 48h: 9%

How did CN1CCN(C(=O)c2cc3ccccc3oc2=O)CC1 do in these assays?
Pf growth 96h: inconclusive; CHX counter: 13*; Pf growth 48h: 4%; NS1 inh: 2%; Shiga toxin inh: -6; FBPA Giardia inh: 5%

What do the screens show for `CCNC(=S)N/N=C1\CCCCc2ccccc21`?
Pf growth 96h: inconclusive; CHX counter: -1; Pf growth 48h: 12µM*; NS1 inh: -43%; Shiga toxin inh: 8; FBPA Giardia inh: -1%

How did CNC(=O)C(=O)Nc1nc(C23CC4CC(CC(C4)C2)C3)cs1 do in these assays?
Pf growth 96h: inconclusive; CHX counter: 16*; Pf growth 48h: -14%; NS1 inh: 4%; Shiga toxin inh: 8; FBPA Giardia inh: -1%

What do the screens show for `O=C(NN=C1CCCC1)c1ccc([N+](=O)[O-])cc1`?
Pf growth 96h: 0%; CHX counter: 8; Pf growth 48h: 12%; Shiga toxin inh: 28; FBPA Giardia inh: -3%

Results for COC(=O)/C(=C1/Oc2cc(C)oc(=O)c2S1)C(F)(F)F ?
Pf growth 96h: inconclusive; CHX counter: 12; Pf growth 48h: inconclusive; NS1 inh: -20%; Shiga toxin inh: 20; FBPA Giardia inh: 5%

Results for c1ccc(-c2nc(NCc3ccco3)c3ccccc3n2)nc1 ?
Pf growth 96h: 2.9µM*; CHX counter: 9; Pf growth 48h: 2.6µM*; NS1 inh: -85%; Shiga toxin inh: -1; FBPA Giardia inh: 3%
